Only some compounds are listed: those with a hit (about 4.1% of all), similar ones and a draw of the others.
CaV13 ICDI inh: Disruptors of the CACNA1D IQ motif to Ca2+-dependent inactivation inhibitor domain association, primary screening, Förster resonance energy transfer in intact living … | inhibition, % at 12.3 µM | HEK cells, CFP/YFP FRET ICDI-IQ, plate reader, 10 min; percent FRET-ratio fall versus neutral wells | actives 0.098% (n = 340,000);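 active means mean replicate inhibition of at least 30% and at least 1% of replicates passing that level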;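 further: 0% = median of the neutral control wells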
PolyA inh: blocks polyadenylation in yeast reporter cells. S. cerevisiae SKY197-pL101 polyadenylation reporter, beta-gal luminescence; efflux-impaired pdr1/pdr3 knockout yeast; score 100 = 6 SD above DMSO. actives 0.02% (n = 300,000). activity score, % at 12 µM. AID 1875;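 active means lowest replicate activity score at least 50, where 100 means six control SD above control mean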;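 further: yeast exposed to compound for 9 h at 30 °C; higher score means more reporter readthrough which indicates perturbed polyadenylation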
ALR inh: human ALR oxidase inhibition via reduced H2O2; P55789; inhibition, % (no concentration beside the values); purified ALR, DTT oxidation, H2O2 HRP-luminol luminescence; actives 3.8% (n = 290,000);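 active means mean replicate inhibition above about 79%, with every replicate also reaching it, limit read from the data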
IDE cell inh: inhibitors of human insulin-degrading enzyme in cells. HEK cells, FAbetaB cleavage, fluorescence polarization. inhibition, % at 5.59 µM. actives 0.41% (n = 320,000);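 active means percent inhibition above the average of all tested compounds plus 3 SD, set per screening campaign, cut at about 16% in these data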;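 further: IDE supplied by intact live HEK cells; FP after avidin binding of uncleaved biotin substrate so inhibition keeps polarization high; 0% = DMSO wells and 100% = 60 µM reference IDE inhibitor Ii1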
Target sequence (P14735 whole entry, looked up): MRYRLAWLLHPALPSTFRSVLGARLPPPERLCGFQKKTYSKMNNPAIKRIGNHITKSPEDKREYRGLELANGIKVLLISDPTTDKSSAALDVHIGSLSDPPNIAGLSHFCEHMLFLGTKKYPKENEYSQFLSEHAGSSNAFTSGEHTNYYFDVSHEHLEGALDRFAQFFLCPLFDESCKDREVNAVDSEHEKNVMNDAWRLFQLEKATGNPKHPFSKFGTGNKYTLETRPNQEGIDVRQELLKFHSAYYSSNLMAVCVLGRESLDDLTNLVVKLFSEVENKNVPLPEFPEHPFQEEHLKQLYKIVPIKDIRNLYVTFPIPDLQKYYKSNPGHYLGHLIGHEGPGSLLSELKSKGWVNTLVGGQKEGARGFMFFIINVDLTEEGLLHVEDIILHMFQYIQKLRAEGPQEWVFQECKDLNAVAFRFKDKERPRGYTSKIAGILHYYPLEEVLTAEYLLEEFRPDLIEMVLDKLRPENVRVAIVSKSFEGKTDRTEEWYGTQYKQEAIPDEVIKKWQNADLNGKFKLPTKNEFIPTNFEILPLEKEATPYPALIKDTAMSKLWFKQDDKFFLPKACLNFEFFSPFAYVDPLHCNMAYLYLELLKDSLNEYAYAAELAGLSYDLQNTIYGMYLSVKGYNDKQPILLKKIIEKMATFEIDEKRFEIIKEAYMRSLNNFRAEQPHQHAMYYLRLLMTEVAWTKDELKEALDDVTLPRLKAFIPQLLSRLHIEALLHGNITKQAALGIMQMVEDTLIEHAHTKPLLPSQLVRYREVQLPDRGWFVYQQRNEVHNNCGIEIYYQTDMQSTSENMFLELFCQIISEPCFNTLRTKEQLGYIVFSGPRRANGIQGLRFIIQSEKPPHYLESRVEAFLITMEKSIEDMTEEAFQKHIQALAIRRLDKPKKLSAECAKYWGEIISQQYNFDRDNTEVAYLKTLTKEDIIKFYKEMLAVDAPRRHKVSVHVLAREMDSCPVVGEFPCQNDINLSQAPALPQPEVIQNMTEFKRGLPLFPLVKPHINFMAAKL
IDE cell activ: boosts human insulin-degrading enzyme activity in HEK cells; AID 493087; activation, % at 5.96 µM; P14735; actives 0.073% (n = 340,000); FAbeta-B cleavage, fluorescence polarization; 0% vehicle, 100% cell-free pure enzyme wells;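 active means activation above the mean of all tested compounds plus 3 SD, set per screening campaign, cut at about 17% in these data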
PfM18AAP inh: PfM18AAP enzyme inhibition; inhibition, % at 7.35 µM; recombinant PfM18AAP, H-Glu-NHMec fluorogenic cleavage; actives 1.2% (n = 290,000);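 active means inhibition above the campaign mean inhibition over all tested compounds plus 3 SD, cut at about 28% in these data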;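 further: 0% = plate median of test compound wells and 100% = 2 mM ZnCl2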
* marks the source's active call; other numbers are inactive results.

What do the screens show for `COc1cccc(CNC(=O)Nc2cccs2)c1`?
PolyA inh: 12.0; ALR inh: 99.3*; IDE cell inh: 6.0; IDE cell activ: 0.6; PfM18AAP inh: 6.5

What do the screens show for `Cc1cccc(NC(=O)C2CCN(S(=O)(=O)c3c(C)c(C)cc(C)c3C)CC2)n1`?
CaV13 ICDI inh: -6.2; PolyA inh: -2.9; ALR inh: 0.7; IDE cell inh: 3.1; IDE cell activ: 4.6

How did O=C(CCn1c(=O)oc2ccccc21)n1c(=O)oc2ccccc21 do in these assays?
CaV13 ICDI inh: -4.4; PolyA inh: 10.0; ALR inh: 96.2*; IDE cell inh: -2.3; IDE cell activ: 4.7; PfM18AAP inh: 8.4

Results for Cc1ccc(C(=O)Nc2ccc3c(c2)nc2n3CCSC2)cc1 ?
CaV13 ICDI inh: -4.3; PolyA inh: 10.9; ALR inh: 98.3*; IDE cell inh: 1.6; IDE cell activ: 2.9; PfM18AAP inh: 2.3

Results for CCN(CC)c1ccc(/C=C/c2cccc[n+]2C)c(OC)c1 ?
CaV13 ICDI inh: -155.3; PolyA inh: -3.4; ALR inh: 98.7*; IDE cell inh: 28.4*; IDE cell activ: -35.6; PfM18AAP inh: 5.4

What do the screens show for `N#Cc1ccc2nc(-c3ccc(CN4CCC5(CC4)CNc4ccccc45)cc3)c(-c3ccccc3)nc2c1`?
CaV13 ICDI inh: -11.7

How did CCOC(=O)C(=O)Nc1nc(-c2ccc3c(c2)CCN3C(=O)C2CC2)c(C)s1 do in these assays?
CaV13 ICDI inh: -2.8; PolyA inh: -9.5; ALR inh: 99.1*; IDE cell inh: 6.2; IDE cell activ: -0.8; PfM18AAP inh: 10.2

Results for Nc1ccc(NC(=O)c2cccs2)cc1 ?
CaV13 ICDI inh: -1.6; PolyA inh: 11.3; ALR inh: 98.4*; IDE cell inh: -4.9; IDE cell activ: 0.8; PfM18AAP inh: -8.4

What do the screens show for `Cc1cc(-c2ccc(C(C)C)c(S(=O)(=O)N3CCN(c4ccccn4)CC3)c2)on1`?
CaV13 ICDI inh: -2.4; PolyA inh: -21.8; ALR inh: -3.7; IDE cell inh: 3.4; IDE cell activ: 4.8; PfM18AAP inh: 0.8

Results for CCOC(=O)Cn1nnnc1C(C(C)C)N(Cc1cccs1)Cc1cc2cc(C)ccc2[nH]c1=O (stereo unspecified) ?
CaV13 ICDI inh: -3.7; PolyA inh: 0.4; ALR inh: -31.0; IDE cell inh: 5.8; IDE cell activ: 3.3; PfM18AAP inh: 31.4*

How did COc1ccc(CCNC(=O)Nc2nnc([C@H]3C[C@H](O)[C@@H](CO)O3)s2)cc1OC do in these assays?
CaV13 ICDI inh: -5.8

What do the screens show for `CC(C)C(NC(=O)CSCc1ccc([N+](=O)[O-])cc1)C(C)C`?
PolyA inh: 13.1; ALR inh: 98.4*; IDE cell inh: 1.3; IDE cell activ: 1.0; PfM18AAP inh: 1.6

How did CCCCN1C(=O)C(=O)N(CC(=O)Nc2cc(Cl)ccc2OC)C1=O do in these assays?
CaV13 ICDI inh: -5.3; IDE cell inh: -5.0; IDE cell activ: 12.2

Results for Cc1csc(=O)n1CCC(=O)OC(C)C(=O)Nc1ccc(N2CCOCC2)cc1 (stereo unspecified) ?
CaV13 ICDI inh: -17.1; ALR inh: 18.0; IDE cell inh: -2.9; IDE cell activ: 0.6

Results for NC(=O)COC(=O)CCCc1nc2ccccc2s1 ?
CaV13 ICDI inh: -6.3; PolyA inh: 8.5; ALR inh: -6.5; IDE cell inh: -2.8; IDE cell activ: 3.4; PfM18AAP inh: 1.1

What do the screens show for `CCCCc1ccc(N2C(=O)[C@@H]3C(CC(N)=O)NC4(C(=O)Nc5ccc(F)cc54)[C@@H]3C2=O)cc1` (stereo partly specified)?
CaV13 ICDI inh: -5.7; PolyA inh: 11.8; ALR inh: -5.7; IDE cell inh: 8.7; IDE cell activ: 5.6; PfM18AAP inh: -10.5

How did O=C(NCCN1CCOCC1)c1ccc2c(c1)N(Cc1ccccc1)CCS2 do in these assays?
CaV13 ICDI inh: -5.4; PolyA inh: -4.8; ALR inh: 99.5*; IDE cell inh: 0.3; IDE cell activ: 1.4; PfM18AAP inh: 1.8

Bioassay records as filed in PubChem.
